Data from the supplement of paper PMC10849652.
About 7,900 targets were measured; listed, in parts, are those with a hit and a random draw of the rest. About 0.6% of all pairs of compound and target were hits. Values without a mark were called inactive.

Legend:
Assay in all cases: log2 fold change, soluble protein after heating vs DMSO (PISA); higher = thermal stabilisation; K562 cells, 10 uM, 30 min; active = over 0.2 and 3.5 SD of the protein, either way, in both replicates (recomputed)
[1] = compound: CS(=O)(=O)c1ccc(-c2cnc(N)c(C(=O)Nc3ccccc3)n2)cc1
Outline: (§1)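 Quantification of soluble protein used TMTpro 16plex LC-MS/MS, with channel sums equalised. Samples were the supernatant after 21,000xg for 90 min of pooled aliquots from K562 cells (2×10^6 cells/mL) treated with 10 μM compound for 30 min, heated for 3 min over 48°C-58°C, and extracted in PBS with 0.5% NP-40 at 4°C. Values, from duplicates, describe thermal stability against control samples on a log2 fold-change scale.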

[2] = compound: C[C@@H](Oc1cc(-c2cnn(C3CCNCC3)c2)cnc1N)c1c(Cl)ccc(F)c1Cl [crizotinib]
Outline: as §1

[3] = compound: C[C@@H]1COCCN1C2=NC(=NC(=C2)C3(CC3)S(=O)(=O)C)C4=C5C=CNC5=CC=C4
Outline: as §1

[4] = compound: C[C@H](C1=CC=C(C=C1)C(=O)NC2=C3C=CNC3=NC=C2)N
Outline: as §1

[5] = compound: C[C@H](Nc1ncnc2nc[nH]c12)c1cc2cccc(Cl)c2c(=O)n1-c1ccccc1 [duvelisib]
Outline: as §1

[6] = compound: Cc1cc(Nc2cc(CN3CCOCC3)c3nc(C)c(Cc4ccc(Cl)cc4F)n3n2)n[nH]1 [gandotinib]
Outline: as §1

[7] = compound: Cc1cc(Nc2cc(N3CCN(C)CC3)nc(Sc3ccc(NC(=O)C4CC4)cc3)n2)n[nH]1 [tozasertib]
Outline: as §1

[8] = compound: Cc1cc(SCc2sc(-c3ccc(C(F)(F)F)cc3)nc2C)ccc1OCC(=O)O
Outline: as §1

[9] = compound: Cc1ccc(-n2nc(C(C)(C)C)cc2NC(=O)Nc2ccc(OCCN3CCOCC3)c3ccccc23)cc1 [doramapimod]
Outline: as §1

[10] = compound: Cc1ccc(C(=O)N(CCCN)[C@@H](c2nc3cc(Cl)ccc3c(=O)n2Cc2ccccc2)C(C)C)cc1 [ispinesib]
Outline: as §1

Sequence of UniProt Q12968 (Q12968 whole entry, looked up): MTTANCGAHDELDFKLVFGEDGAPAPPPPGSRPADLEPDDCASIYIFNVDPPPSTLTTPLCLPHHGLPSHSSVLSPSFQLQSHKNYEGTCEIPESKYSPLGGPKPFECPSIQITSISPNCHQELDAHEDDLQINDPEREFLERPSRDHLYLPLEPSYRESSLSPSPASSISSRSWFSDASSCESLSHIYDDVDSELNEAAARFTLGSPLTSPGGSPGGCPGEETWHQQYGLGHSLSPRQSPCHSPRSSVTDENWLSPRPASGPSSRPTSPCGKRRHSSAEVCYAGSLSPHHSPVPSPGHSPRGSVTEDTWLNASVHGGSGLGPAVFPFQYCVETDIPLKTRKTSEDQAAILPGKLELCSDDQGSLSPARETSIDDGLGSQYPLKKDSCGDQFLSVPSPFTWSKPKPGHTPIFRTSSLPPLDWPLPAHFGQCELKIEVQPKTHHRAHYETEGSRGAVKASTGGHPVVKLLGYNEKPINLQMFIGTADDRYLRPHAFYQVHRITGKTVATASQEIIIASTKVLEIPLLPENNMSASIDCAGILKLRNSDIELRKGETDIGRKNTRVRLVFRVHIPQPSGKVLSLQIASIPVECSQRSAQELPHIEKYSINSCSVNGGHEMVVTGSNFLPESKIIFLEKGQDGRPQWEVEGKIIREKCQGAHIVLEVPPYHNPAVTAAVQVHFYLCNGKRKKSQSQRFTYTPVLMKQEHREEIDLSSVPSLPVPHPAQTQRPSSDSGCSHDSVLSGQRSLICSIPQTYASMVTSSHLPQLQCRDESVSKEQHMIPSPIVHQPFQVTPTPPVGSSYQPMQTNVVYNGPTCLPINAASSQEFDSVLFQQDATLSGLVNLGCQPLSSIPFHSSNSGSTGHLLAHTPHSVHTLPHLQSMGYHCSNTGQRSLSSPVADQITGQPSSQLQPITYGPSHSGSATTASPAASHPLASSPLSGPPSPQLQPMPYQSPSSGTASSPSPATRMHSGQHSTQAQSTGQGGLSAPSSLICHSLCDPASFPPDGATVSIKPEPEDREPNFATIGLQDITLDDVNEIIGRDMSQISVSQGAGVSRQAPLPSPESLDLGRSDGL
Sequence of UniProt O95747 (O95747 whole entry, looked up): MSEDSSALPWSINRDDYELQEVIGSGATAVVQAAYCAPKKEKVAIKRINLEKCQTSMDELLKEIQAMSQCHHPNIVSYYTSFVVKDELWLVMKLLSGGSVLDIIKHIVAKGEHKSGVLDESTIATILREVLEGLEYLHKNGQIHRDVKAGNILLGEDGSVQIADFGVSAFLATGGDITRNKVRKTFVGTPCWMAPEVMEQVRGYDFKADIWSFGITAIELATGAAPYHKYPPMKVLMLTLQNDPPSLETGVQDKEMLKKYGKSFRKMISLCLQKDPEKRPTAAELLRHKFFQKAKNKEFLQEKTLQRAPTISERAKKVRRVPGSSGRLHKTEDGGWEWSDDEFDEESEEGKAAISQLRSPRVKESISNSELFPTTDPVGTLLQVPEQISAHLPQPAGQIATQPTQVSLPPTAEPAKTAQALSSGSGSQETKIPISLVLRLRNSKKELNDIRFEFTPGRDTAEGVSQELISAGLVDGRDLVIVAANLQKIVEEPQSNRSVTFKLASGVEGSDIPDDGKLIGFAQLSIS
Sequence of UniProt Q8NCF5 (Q8NCF5 whole entry, looked up): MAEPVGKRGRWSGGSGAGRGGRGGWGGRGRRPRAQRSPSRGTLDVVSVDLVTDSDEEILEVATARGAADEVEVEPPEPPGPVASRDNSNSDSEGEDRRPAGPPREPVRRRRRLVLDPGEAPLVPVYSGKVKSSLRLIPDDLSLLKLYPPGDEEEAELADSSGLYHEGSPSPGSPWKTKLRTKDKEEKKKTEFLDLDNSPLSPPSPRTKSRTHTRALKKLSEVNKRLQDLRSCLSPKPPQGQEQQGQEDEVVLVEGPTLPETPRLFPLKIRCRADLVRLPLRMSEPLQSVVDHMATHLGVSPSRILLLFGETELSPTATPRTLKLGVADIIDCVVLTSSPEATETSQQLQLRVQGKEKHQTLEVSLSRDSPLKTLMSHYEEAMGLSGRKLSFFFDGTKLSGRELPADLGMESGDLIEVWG
Sequence of UniProt Q8N6M0 (Q8N6M0 whole entry, looked up): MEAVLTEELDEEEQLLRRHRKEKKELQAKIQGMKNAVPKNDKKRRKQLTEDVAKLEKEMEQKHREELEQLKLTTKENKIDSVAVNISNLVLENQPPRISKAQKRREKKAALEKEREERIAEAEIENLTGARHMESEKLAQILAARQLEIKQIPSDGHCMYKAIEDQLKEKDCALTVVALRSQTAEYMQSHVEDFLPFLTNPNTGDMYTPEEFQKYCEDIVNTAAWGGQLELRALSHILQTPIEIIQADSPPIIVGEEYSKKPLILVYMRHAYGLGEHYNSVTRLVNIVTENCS
Sequence of UniProt Q96BN8 (Q96BN8 whole entry, looked up): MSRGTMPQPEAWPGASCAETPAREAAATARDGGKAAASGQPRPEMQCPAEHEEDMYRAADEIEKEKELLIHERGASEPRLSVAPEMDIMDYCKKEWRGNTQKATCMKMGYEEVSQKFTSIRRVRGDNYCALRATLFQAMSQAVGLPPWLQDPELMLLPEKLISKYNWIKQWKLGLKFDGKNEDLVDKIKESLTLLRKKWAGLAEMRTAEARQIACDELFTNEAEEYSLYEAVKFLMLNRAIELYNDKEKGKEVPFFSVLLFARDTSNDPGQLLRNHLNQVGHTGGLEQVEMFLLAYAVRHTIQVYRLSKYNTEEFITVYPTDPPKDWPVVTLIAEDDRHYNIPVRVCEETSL
Sequence of UniProt Q92621 (Q92621 whole entry, looked up): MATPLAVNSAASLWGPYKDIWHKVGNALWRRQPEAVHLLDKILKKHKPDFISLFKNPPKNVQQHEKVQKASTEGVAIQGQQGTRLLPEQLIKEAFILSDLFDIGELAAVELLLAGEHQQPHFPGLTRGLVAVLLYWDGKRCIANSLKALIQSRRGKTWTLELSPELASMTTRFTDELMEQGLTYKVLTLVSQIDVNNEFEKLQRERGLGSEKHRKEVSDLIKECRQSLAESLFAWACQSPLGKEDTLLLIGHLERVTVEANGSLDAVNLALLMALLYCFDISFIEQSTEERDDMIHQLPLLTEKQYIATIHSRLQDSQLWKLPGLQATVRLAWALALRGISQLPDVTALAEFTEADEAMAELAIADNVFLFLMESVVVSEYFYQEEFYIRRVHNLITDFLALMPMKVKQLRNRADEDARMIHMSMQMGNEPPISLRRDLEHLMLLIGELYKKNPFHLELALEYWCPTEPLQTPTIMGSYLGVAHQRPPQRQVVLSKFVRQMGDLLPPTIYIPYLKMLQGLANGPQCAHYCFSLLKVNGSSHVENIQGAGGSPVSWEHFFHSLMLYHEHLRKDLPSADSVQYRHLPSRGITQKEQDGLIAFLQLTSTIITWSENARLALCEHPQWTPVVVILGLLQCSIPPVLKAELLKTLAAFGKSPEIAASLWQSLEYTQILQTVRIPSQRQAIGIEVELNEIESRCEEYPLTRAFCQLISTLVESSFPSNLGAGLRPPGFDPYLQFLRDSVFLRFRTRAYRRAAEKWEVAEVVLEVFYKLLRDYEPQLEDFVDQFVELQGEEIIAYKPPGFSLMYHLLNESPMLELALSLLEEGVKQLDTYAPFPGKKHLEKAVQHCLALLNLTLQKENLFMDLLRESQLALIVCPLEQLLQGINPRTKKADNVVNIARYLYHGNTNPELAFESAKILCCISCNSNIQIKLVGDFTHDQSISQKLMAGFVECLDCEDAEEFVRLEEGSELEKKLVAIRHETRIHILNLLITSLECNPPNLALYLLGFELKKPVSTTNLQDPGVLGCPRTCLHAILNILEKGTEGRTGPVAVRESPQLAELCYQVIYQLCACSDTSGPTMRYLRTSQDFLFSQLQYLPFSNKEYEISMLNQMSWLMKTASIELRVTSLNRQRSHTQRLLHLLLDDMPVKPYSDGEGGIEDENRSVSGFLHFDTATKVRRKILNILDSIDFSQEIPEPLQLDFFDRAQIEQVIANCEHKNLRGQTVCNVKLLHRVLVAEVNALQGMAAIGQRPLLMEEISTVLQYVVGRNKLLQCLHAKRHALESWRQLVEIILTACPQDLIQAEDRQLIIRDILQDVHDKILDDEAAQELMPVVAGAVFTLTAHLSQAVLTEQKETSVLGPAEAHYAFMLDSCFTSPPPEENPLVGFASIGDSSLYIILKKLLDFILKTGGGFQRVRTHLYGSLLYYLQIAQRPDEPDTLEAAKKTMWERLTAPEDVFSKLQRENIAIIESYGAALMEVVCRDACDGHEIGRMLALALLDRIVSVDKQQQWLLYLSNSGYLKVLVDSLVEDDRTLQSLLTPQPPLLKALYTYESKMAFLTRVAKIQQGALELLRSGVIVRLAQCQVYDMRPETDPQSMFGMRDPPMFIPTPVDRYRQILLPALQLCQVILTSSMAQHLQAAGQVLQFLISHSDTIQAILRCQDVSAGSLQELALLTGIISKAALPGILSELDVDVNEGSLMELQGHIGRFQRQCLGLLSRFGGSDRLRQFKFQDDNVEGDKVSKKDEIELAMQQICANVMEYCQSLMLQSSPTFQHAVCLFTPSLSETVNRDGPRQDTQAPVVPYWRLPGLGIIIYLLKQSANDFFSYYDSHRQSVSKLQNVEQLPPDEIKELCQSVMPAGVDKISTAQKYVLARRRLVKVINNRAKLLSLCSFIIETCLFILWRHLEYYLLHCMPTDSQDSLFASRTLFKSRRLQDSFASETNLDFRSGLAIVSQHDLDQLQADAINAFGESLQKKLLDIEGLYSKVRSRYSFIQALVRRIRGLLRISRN
Sequence of UniProt Q9H1E3 (Q9H1E3 whole entry, looked up): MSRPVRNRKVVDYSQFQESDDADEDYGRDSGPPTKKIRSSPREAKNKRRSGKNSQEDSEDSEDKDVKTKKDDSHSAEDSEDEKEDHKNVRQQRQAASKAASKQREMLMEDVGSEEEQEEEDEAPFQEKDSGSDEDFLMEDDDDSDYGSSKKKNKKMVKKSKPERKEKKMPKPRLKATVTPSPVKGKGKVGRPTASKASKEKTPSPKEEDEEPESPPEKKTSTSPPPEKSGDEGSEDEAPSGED
Sequence of UniProt Q9BRA0 (Q9BRA0 whole entry, looked up): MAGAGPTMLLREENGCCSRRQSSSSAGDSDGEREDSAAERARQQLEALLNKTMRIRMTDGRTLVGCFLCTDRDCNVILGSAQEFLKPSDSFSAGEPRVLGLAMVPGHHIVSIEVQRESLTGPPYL

Target	log2 fold change [1]	log2 fold change [2]	log2 fold change [3]	log2 fold change [4]	log2 fold change [5]	log2 fold change [6]	log2 fold change [7]	log2 fold change [8]	log2 fold change [9]	log2 fold change [10]
NDUFB8 (UniProt O95169)	0.035	0.09	-0.015	-0.001	0.161	0.045	0.028	0.078	-0.057	0.123
PAK1 isoform 2 (UniProt Q13153)	0.009	0.054	0.063	-0.308 (active)	0.09	-0.098	-0.076	0.056	-0.155	0.084
NUCKS1 (UniProt Q9H1E3)	-0.147	0.274 (active)	-0.133	0.029	0.005	0.001	-0.064	-0.089	-0.03	0.168
MT-ND4 (UniProt P03905)	-0.107	0.008	0.052	-0.148	0.079	-0.104	0.06	-0.066	0	0.118
NFATC2IP (UniProt Q8NCF5)	0.014	0.023	0.195	-0.009	0.121	0.011	0.03	0.045	-0.03	0.024
MXRA7 (UniProt P84157)	0.043	-0.012	0.051	-0.138	-0.069	-0.122	0.005	0.047	0.035	0.103
MRPS24 (UniProt Q96EL2)	0.014	-0.031	0.192	0.082	-0.009	-0.117	0.048	0.094	-0.028	-0.427 (active)
MTFR1L (UniProt Q9H019)	0.059	-0.162	-0.088	0.153	-0.146	-0.123	-0.084	0.039	0.042	-0.329
NCL (UniProt P19338)	-0.136	0.12	-0.59	0.428	-0.162	0.315	0.064	0.075	0.254	-0.19
NAA38 isoform 2 (UniProt Q9BRA0)	0.012	-0.052	0.099	0.018	0.124	-0.004	-0.013	0.015	-0.02	-0.064
OTULIN (UniProt Q96BN8)	-0.099	-0.079	0.04	0.036	-0.027	-0.088	0.098	0.073	-0.095	-0.208
NISCH (UniProt Q9Y2I1)	-0.026	-0.284	0.035	0.047	-0.363	-0.4	0.006	0.126	0.054	-0.408 (active)
MRPS33 (UniProt Q9Y291)	0.041	0.005	0.005	0.168	-0.034	-0.034	0.02	0.121	0.034	-0.485 (active)
NACC1 (UniProt Q96RE7)	0	0.005	0.082	-0.03	0.103	-0.129	0.161	0.152	-0.064	-0.019
NIPSNAP2 (UniProt O75323)	-0.014	0.083	0.068	-0.041	0.019	0.057	-0.084	0.105	-0.106	0.162
NSUN2 (UniProt Q08J23)	-0.107	-0.034	0.031	0.008	-0.077	-0.151	0.065	0.053	0.067	-0.098
P4HA2 (UniProt O15460)	0.079	0.023	-0.627 (active)	0.178	0.037	0.021	-0.005	0.053	0.069	-0.088
MT-ATP6 (UniProt P00846)	0.041	0.355	0.225	0.135	0.153	0.143	0.045	-0.081	-0.038	0.076
NBN (UniProt O60934)	0.02	0.009	0.038	-0.063	0.105	-0.069	0.028	0.116	-0.004	0.008

Target	log2 fold change [1]	log2 fold change [2]	log2 fold change [3]	log2 fold change [4]	log2 fold change [5]	log2 fold change [6]	log2 fold change [7]	log2 fold change [8]	log2 fold change [9]	log2 fold change [10]
MUL1 (UniProt Q969V5)	-0.023	0.038	0.078	-0.006	-0.042	-0.018	0.083	-0.02	0.056	-0.01
MRPS18B (UniProt Q9Y676)	-0.187	-0.047	0.075	0.145	0.006	-0.028	0.016	0.157	0.029	-0.397 (active)
MRPL47 (UniProt Q9HD33)	0.039	0.019	-0.087	0.261	-0.076	0.625 (active)	0.033	0.095	0.11	-0.237
NEU1 (UniProt Q99519)	-0.005	-0.365 (active)	-0.15	0.029	0.06	-0.056	-0.015	-0.008	0.155	-0.319 (active)
MIS12 (UniProt Q9H081)	0.016	-0.064	-0.03	-0.099	0.037	-0.012	0.153	0.009	-0.019	-0.034
NCAPG (UniProt Q9BPX3)	0.029	-0.031	0.034	0.034	0.073	-0.144	0.115	0.071	-0.077	-0.01
NELFA (UniProt Q9H3P2)	-0.01	0.082	0.198	-0.011	0.118	0.004	0.142	0.234	-0.014	-0.068
NPEPPS (UniProt P55786)	0.019	-0.14	0.122	-0.039	0.063	-0.03	-0.066	-0.012	0.013	0.082
MNAT1 (UniProt P51948)	0.007	0.02	-0.068	-0.036	0.007	0.024	0.015	0.005	-0.057	0.089
NUP98 (UniProt P52948)	0.031	-0.02	0.007	-0.009	0.007	-0.044	0.04	0.1	0.022	0.001
MSH3 (UniProt P20585)	-0.029	0.045	-0.031	0.047	0.07	-0.096	-0.003	0.024	0.035	0.088
NUMA1 (UniProt Q14980)	0.117	-0.001	-0.071	0.089	-0.073	-0.066	0.108	0.07	0.178	-0.089
OXSR1 (UniProt O95747)	0.031	-0.127	0.021	0.011	0.037	-0.096	-0.013	0.095	0.011	-0.055
OTUD6B (UniProt Q8N6M0)	0.013	-0.146	0.024	0	-0.02	-0.086	0.055	0.122	0.009	-0.165
MYH11 isoform 2 (UniProt P35749)	-0.026	-0.025	0.01	-0.078	0	0.014	-0.032	0.009	0.057	-0.012
NUDT16 (UniProt Q96DE0)	0.054	0.052	0.042	-0.169	0.045	0.063	-0.011	0	-0.034	0.067
NOP2 isoform 4 (UniProt P46087)	0	-0.127	-0.25	0.673	-0.166	0.231	0.084	-0.022	0.219	0.163
NOSIP (UniProt Q9Y314)	0.108	0.329	-0.08	-0.03	0.118	-0.118	0.191	0.257	-0.113	0.133
NME1 isoform 2 (UniProt P15531)	0.013	0.012	0.161	0.01	0.38	-0.144	-0.07	0.195	-0.015	0

Target	log2 fold change [1]	log2 fold change [2]	log2 fold change [3]	log2 fold change [4]	log2 fold change [5]	log2 fold change [6]	log2 fold change [7]	log2 fold change [8]	log2 fold change [9]	log2 fold change [10]
NAP1L1 (UniProt P55209)	0.018	-0.025	-0.122	-0.021	0.068	-0.09	0.045	-0.016	0.009	0.04
ORC3 isoform 2 (UniProt Q9UBD5)	-0.054	-0.434 (active)	0.015	-0.005	-0.03	-0.044	0.062	0.177	0.016	-0.17
MRPS25 (UniProt P82663)	-0.018	-0.082	-0.103	0.165	0.009	-0.109	0.017	0.121	-0.083	-0.438 (active)
MPP1 (UniProt Q00013)	0.064	-0.092	0.05	0.001	0.007	-0.073	-0.022	0.061	0.023	-0.108
NDUFB7 (UniProt P17568)	0.004	0.001	0.03	-0.094	0.006	-0.02	-0.018	-0.041	0.021	0.015
NA, A0A096LPI6	-0.014	0.079	0.03	-0.015	0.018	0.04	-0.034	-0.051	-0.038	0.047
MRPS35 (UniProt P82673)	0.004	-0.043	0.016	0.166	0.016	-0.039	0.032	0.101	0.005	-0.277 (active)
NARS2 (UniProt Q96I59)	0.038	-0.099	0.125	-0.061	0.037	0.02	-0.051	-0.028	-0.009	-0.401 (active)
OXSM (UniProt Q9NWU1)	0.016	0.053	0.036	-0.07	-0.024	-0.054	0.011	-0.002	-0.055	0.077
NDUFB10 (UniProt O96000)	0.024	-0.025	0.012	0.027	0.023	-0.029	-0.002	0.024	0.003	-0.073
NDUFS7 (UniProt O75251)	0.013	-0.109	0.029	-0.019	0.053	-0.108	-0.046	0.013	-0.02	-0.114
OAT (UniProt P04181)	-0.003	-0.123	0.053	-0.083	0.032	-0.03	-0.102	0.018	0.037	-0.233 (active)
NA, A0A0B4J2A0	-0.087	-0.18	0.093	0.06	0.071	-0.087	-0.061	0.061	-0.049	-0.121
NFATC3 (UniProt Q12968)	-0.06	-0.179	0.014	-0.04	-0.012	-0.161	-0.039	0.091	0.066	0.256
NUP205 (UniProt Q92621)	0.001	-0.054	0.002	-0.019	0.018	-0.17	0.025	0.094	0	-0.018
MORF4L2 (UniProt Q15014)	-0.085	0.013	-0.275 (active)	0.053	-0.201	0.085	-0.007	-0.012	0.035	0.011
NCOA7 (UniProt Q8NI08)	-0.003	-0.17	0.012	-0.034	0.091	-0.238 (active)	-0.052	0.031	0.082	-0.037
MRPS31 (UniProt Q92665)	0.063	0.024	0.027	0.199	0.005	0.121	-0.015	0.073	0	-0.28 (active)
NCAPD2 (UniProt Q15021)	0.018	-0.024	0.004	0.093	0.035	-0.077	0.092	0.109	-0.049	-0.029
